The campaign covered roughly 5,500 compounds. About 2,000 (36%) were called active. Another 18% or so got no clear call; they are omitted. Rule as the data show it: active = normalized growth mostly below about 0.91 (no sharp cut-off); inconclusive = no clear call, values can overlap the other calls; inactive = mostly above about 0.92. Some of the results follow.
Experiment: chemical genetic growth profiling, strain panel (AID 1159580);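 also: tested at 20 µM; growth read once vehicle control cultures reached saturation at 30 °C; 1 = growth at the plate median or of vehicle wells; lower values mean less growth of the strain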
Conditions: S. cerevisiae deletion strains, growth OD

Measured: normalized growth

Nc1ccc(C(=O)O)c(O)c1 (tested in a mixture with another compound)
inactive: locus YBR021W, strain FUR4, active compounds read low 1 | locus YBR229C, strain ROT2, active compounds read low 0.988 | locus YCL029C, strain bik1, active compounds read low 0.993 | locus YDL035C, strain GPR1, active compounds read low 0.989 | locus YDL074C, strain BRE1, active compounds read low 1.01 | locus YDL101C, strain DUN1, active compounds read low 0.995 | locus YDL134C, strain PPH21, active compounds read low 0.994 | locus YDL185W, strain tfp1, active compounds read low 0.993 | locus YDL192W, strain arf1, active compounds read low 0.988 | locus YDR101C, strain arx1, active compounds read low 1.02 | locus YDR162C, strain NBP2, active compounds read low 0.995 | locus YDR318W, strain mcm21, active compounds read low 0.992 | locus YDR388W, active compounds read low 0.981 | locus YDR502C, strain sam2, active compounds read low 1.02 | locus YEL061C, strain CIN8, active compounds read low 0.994 | locus YER110C, active compounds read low 0.976 | locus YER155C, strain BEM2, active compounds read low 0.999 | locus YER167W, strain BCK2, active compounds read low 0.985 | locus YGL078C, strain dbp3, active compounds read low 0.992 | locus YGL086W, strain mad1, active compounds read low 1.03 | locus YGL248W, strain PDE1, active compounds read low 0.994 | locus YGR135W, strain pre9, active compounds read low 0.945 | locus YGR252W, strain gcn5, active compounds read low 0.963 | locus YHR030C, strain SLT2, active compounds read low 0.993 | locus YHR079C, strain IRE1 (second series), active compounds read low 0.98 | locus YHR094C, strain hxt1, active compounds read low 0.977 | locus YHR129C, strain ARP1, active compounds read low 0.998 | locus YHR200W, strain rpn10, active compounds read low 0.988 | locus YIL066C, strain RNR3, active compounds read low 0.996 | locus YIL073C, strain SPO22, active compounds read low 1.01 | locus YIL125W, strain kgd1, active compounds read low 0.988 | locus YIR030C, strain dcg1, active compounds read low 0.979 | locus YJL095W, strain BCK1, active compounds read low 1.02 | locus YJL134W, strain LCB3, active compounds read low 0.994 | locus YJL168C, strain set2, active compounds read low 0.976 | locus YJL187C, strain SWE1 (second series), active compounds read low 1.01 | locus YJR043C, strain POL32, active compounds read low 0.981 | locus YJR075W, strain HOC1, active compounds read low 0.988 | locus YKL009W, strain mrt4, active compounds read low 1 | locus YKL068W, active compounds read low 0.992 | locus YKL085W, strain MDH1 (second series), active compounds read low 0.984 | locus YKL085W, strain MDH1, active compounds read low 0.984 | locus YKL190W, strain CNB1, active compounds read low 0.998 | locus YKR001C, strain vps1, active compounds read low 0.998 | locus YLR039C, strain RIC1, active compounds read low 1.06 | locus YLR058C, strain SHM2, active compounds read low 0.989 | locus YLR102C, strain apc9, active compounds read low 0.983 | locus YLR262C, strain YPT6, active compounds read low 1.02 | locus YLR268W, strain sec22, active compounds read low 0.992 | locus YLR330W, strain CHS5, active compounds read low 0.994 | locus YLR342W, strain FKS1 (second series), active compounds read low 0.968 | locus YLR371W, strain rom2, active compounds read low 0.977 | locus YLR418C, strain cdc73, active compounds read low 0.957 | locus YML016C, strain PPZ1, active compounds read low 0.99 | locus YML032C, strain rad52, active compounds read low 0.994 | locus YML124C, strain tub3, active compounds read low 0.989 | locus YMR078C, strain ctf18, active compounds read low 0.978 | locus YMR223W, strain ubp8, active compounds read low 0.964 | locus YMR307W, strain GAS1, active compounds read low 0.909 | locus YNL067W, strain RPL9B, active compounds read low 1.02 | locus YNL128W, strain TEP1, active compounds read low 0.995 | locus YNL153C, strain GIM3, active compounds read low 1.04 | locus YNL233W, strain BNI4, active compounds read low 1.01 | locus YNL250W, strain rad50, active compounds read low 0.981 | locus YNL271C, strain bni1, active compounds read low 0.991 | locus YNL298W, strain CLA4, active compounds read low 0.983 | locus YNL307C, strain MCK1, active compounds read low 0.981 | locus YNR052C, strain pop2, active compounds read low 0.991 | locus YOL006C, strain TOP1, active compounds read low 1.08 | locus YOL012C, strain htz1 0.929 | locus YOL147C, strain pex11, active compounds read low 0.988 | locus YOR061W, strain CKA2, active compounds read low 0.993 | locus YOR069W, strain VPS5, active compounds read low 0.988 | locus YOR136W, strain idh2, active compounds read low 0.987 | locus YOR144C, strain elg1, active compounds read low 0.977 | locus YOR184W, strain ser1, active compounds read low 0.971 | locus YOR316C, strain cot1, active compounds read low 0.986 | locus YPR119W, strain clb2, active compounds read low 0.984 | locus YPR141C, strain kar3, active compounds read low 0.984 | locus YPR163C, strain tif3, active compounds read low 0.979 | locus YPR167C, strain met16, active compounds read low 0.981 | strain wtn01, active compounds read low 1.01

Source: PubChem BioAssay AID1159580 (chemical genetic matrix, 2015)
